# Results taken from PubChem BioAssay (NCI).
# Compounds without any hit were thinned out: in the full panel of roughly 83,000, 20% have a hit.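 Negative percent growth values reflect cell death: -40 means 40% of the cells present at the start died, and -100 means all died.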 Unmarked numbers belong to inactive results. Active and inactive are the calls of the source. How the source made its calls: active means growth percent below 10; inactive means the rest.
# Experiments:
# Test in all cases: NCI-60 one-dose screen, 48 h (100 = growth as untreated, 0 = no growth, -100 = all killed)
# NCI-H322M lung = conditions: 10 µM unless noted
# HOP-62 NSCLC = conditions: 10 µM unless noted
# NCI-H460 lung = conditions: 10 µM unless noted
# HOP-92 NSCLC = conditions: 10 µM unless noted
# NCI-H522 lung = conditions: 10 µM
# A549/ATCC NSCLC = conditions: 10 µM unless noted
# 786-0 renal = conditions: 10 µM unless noted
# COLO 205 colon = conditions: 10 µM unless noted
Structure (SMILES),growth (NCI-H322M lung),growth (HOP-62 NSCLC),growth (NCI-H460 lung),growth (HOP-92 NSCLC),growth (NCI-H522 lung),growth (A549/ATCC NSCLC),growth (786-0 renal),growth (COLO 205 colon)
O=C(N/N=C(\CS(=O)(=O)c1ccccc1)c1cc2cc(Br)ccc2oc1=O)c1ccccc1,104%,114%,99.7%,111%,94.9%,95.3%,106%,
COc1ccc(-n2c(SCc3cc(OC)c(OC)c(OC)c3)nc3ccc(C)cc3c2=O)c(OC)c1,28%,47.4%,4.59% (active),22.7%,,19%,29.6%,-4.21% (active)
O=C(CCCCCCC(=O)Nc1ccc2c(c1)/C(=C/c1ccc[nH]1)C(=O)N2)NO,15.1%,14%,25.8%,-19.7% (active),14.8%,34.9%,26.2%,-58.6% (active)
COc1ccc(Cn2c(Br)c3c(c2-c2cc(OC)c(OC)c(OC)c2)CCc2sc(N)nc2-3)cc1,46%,41.4%,7.43% (active),,-11.4% (active),19%,40.2%,
O=C1/C(=C/c2ccc([N+](=O)[O-])cc2)Oc2ccc(O)cc21,106%,50.6%,40.9%,93.7%,75.4%,70.8%,96%,
COc1ccc(-c2nc(Nc3ccc(F)cc3)nc(Nc3ccc4c(c3)nc(C)n4Cc3ccccc3)n2)cc1,82.4%,53.3%,30.3%,39.7%,55.4%,32%,46.7%,28.2%
COc1cc(C(F)(F)F)ccc1-c1cc(-c2ccc(F)cc2)n[nH]1,90.6%,97.8%,91.6%,96.1%,,,99.9%,
Cc1c(C(=O)Nc2nc(-c3ccccc3)cs2)nnn1-c1ccccc1Br,79.5% [50 µM],94.7% [50 µM],45.2% [50 µM],57.4% [50 µM],,30.9% [50 µM],66.7% [50 µM],42.3% [50 µM]
COc1ccc(C2CC(c3cc(OC)c(OC)c(OC)c3)=NN2c2ccc(S(N)(=O)=O)cc2)cc1 (centres undefined),67.6%,67.3%,58.8%,27.8%,66.9%,,66.6%,75.6%
O=c1[nH]c(-c2ccncc2)nc2sc3c(c12)CCCCCC3,59.4%,52.2%,30.4%,-25.1% (active),,43.7%,80.4%,106%
O=S(=O)(OCCO)c1ccccc1,103%,126%,113%,101%,95.5%,97.2%,108%,118%
O=C(O)C[C@H](O)C[C@H](O)/C=C/c1c(C2CC2)nc2ccccc2c1-c1ccc(F)cc1,58.1%,84.9%,94.4%,-12% (active),53.7%,,91.9%,102%
O=S(=O)(Nc1ccccc1Cl)c1ccc(-c2cnc(C3CC3)o2)cc1,42.3%,34.1%,18%,37.1%,10.9%,31.4%,51.1%,
Clc1ccc(Nc2ccnc(N3CCN(c4ccnc5cc(Cl)ccc45)CC3)n2)cc1,48.6%,47.4%,48.4%,39.4%,35.1%,48.6%,48.4%,46.5%
CCCCCCCC/C=C\CCCCCCCCOc1cccc(CC(=O)NCC[N+]2(C)CCCCC2)c1,92.3%,67%,40.1%,86.9%,63%,82.3%,90.4%,
O=C1c2c(c3c4cc(Br)ccc4[nH]c3c3ccc4ccccc4c23)C(=O)N1O,96.9%,79.6%,83.8%,140%,63.2%,95.6%,106%,

Structure (SMILES),growth (NCI-H322M lung),growth (HOP-62 NSCLC),growth (NCI-H460 lung),growth (HOP-92 NSCLC),growth (NCI-H522 lung),growth (A549/ATCC NSCLC),growth (786-0 renal),growth (COLO 205 colon)
COC(=O)c1c2c(c(C)[n+]([O-])c1C)C(=O)C=C(NCc1cccc(Cl)c1)C2=O,-18.3% (active),-19.8% (active),-3.61% (active),-32.2% (active),-63.5% (active),-49.5% (active),6.87% (active),
COc1ccc(-c2[nH]ncc2Nc2cc(OC)c(OC)c(OC)c2)cc1,48.7%,51.7%,14.1%,65.8%,12.7%,61.2%,44.1%,-11.9% (active)
Cc1ccc2c(c1)c(Sc1ccc(C(=O)NO)cc1)c1n2CN(C)CC1,31.1%,33.7%,7.16% (active),27.9%,,1.5% (active),37.7%,14.1%
COc1ccc(C2SC(C)C(=O)N2CCc2cccs2)cc1OC (centres undefined),91.7%,94.5%,90.3%,,66.2%,80.6%,92%,93.9%
CCOC(=O)c1cnn(CC(O)c2ccc(F)cc2)c1NC(=O)Nc1ccccc1F (centres undefined),103%,101%,105%,102%,92.2%,103%,90.3%,
O=C1c2cc(S(=O)(=O)O)ccc2C(=O)c2c1cccc2[N+](=O)[O-],111%,117%,115%,110%,96.6%,98.6%,101%,108%
O=C(COc1ccc(/C=C2\CSc3ccccc3C2=O)cc1)c1ccc(Cl)cc1,111%,94.4%,115%,122%,99.4%,101%,105%,103%
CCOc1ccc(/C=N\N2CCCCCC2)cc1OCC,,93.8%,106%,54.2%,97.8%,,106%,84.2%
COc1ccc2nc(-n3nc(C)cc3C)c(-n3nc(C)cc3C)nc2c1,,105%,108%,115%,100%,115%,105%,113%
NC(=O)c1nc2c([nH]c1=O)CCCC2,120%,94.7%,115%,,91.6%,103%,106%,101%
CCN(C(=O)c1ccc2c3c(cccc13)C=C2)c1ccccc1,,99.8%,111%,86.5%,79.1%,80.2%,91.1%,119%
CCCCCCCC/C=C\CCCCCCCCOc1cccc(CC(=O)NCC[N+]2(C)CCOCC2)c1,,66.3%,67%,86.4%,77%,90.6%,94.9%,
COc1ccc(NC(=O)c2ccc3c(c2)nc(-c2ccc(Cl)cc2)n3-c2cc(C(C)(C)C)[nH]n2)cc1,85.5%,,101%,59.3%,73.7%,79.7%,87.6%,
O=C1c2ccccc2C(=O)c2c(Nc3ccc(CCO)cc3)ccc(O)c21,,107%,56%,,71.5%,67.5%,104%,49.1%
CCCCCCCCCCCC(=O)[O][Sn]([CH2]CCC)([CH2]CCC)[CH2]CCC,,-94.9% (active),-55.2% (active),-95.7% (active),-96% (active),-91.1% (active),-99.7% (active),-78.2% (active)
Cc1cc(Cl)c2c(Cl)ccc(Cl)c2n1,,102%,111%,93.7%,83%,95.4%,101%,114%
